Measurements as given in the supplement of paper PMC11732987, “Enantioselective OTUD7B fragment discovery through chemoproteomics screening and high-throughput optimisation” (Communications Chemistry, 2025).

Legend:
Test in all cases: log2 ratio of Biotin-Ahx-Ub-VS probe labelling (fragment/DMSO); higher = less target engagement (more negative = stronger competition), active = hit call of the paper (q ≤ 0.05, log2 ratio ≤ -1)
Conditions in all cases: compound concentration: 200 uM; treatment time: 3 h
ALG13 = biological target: T1, ALG13 (UniProt Q9NP73)
T1 sequence (whole entry): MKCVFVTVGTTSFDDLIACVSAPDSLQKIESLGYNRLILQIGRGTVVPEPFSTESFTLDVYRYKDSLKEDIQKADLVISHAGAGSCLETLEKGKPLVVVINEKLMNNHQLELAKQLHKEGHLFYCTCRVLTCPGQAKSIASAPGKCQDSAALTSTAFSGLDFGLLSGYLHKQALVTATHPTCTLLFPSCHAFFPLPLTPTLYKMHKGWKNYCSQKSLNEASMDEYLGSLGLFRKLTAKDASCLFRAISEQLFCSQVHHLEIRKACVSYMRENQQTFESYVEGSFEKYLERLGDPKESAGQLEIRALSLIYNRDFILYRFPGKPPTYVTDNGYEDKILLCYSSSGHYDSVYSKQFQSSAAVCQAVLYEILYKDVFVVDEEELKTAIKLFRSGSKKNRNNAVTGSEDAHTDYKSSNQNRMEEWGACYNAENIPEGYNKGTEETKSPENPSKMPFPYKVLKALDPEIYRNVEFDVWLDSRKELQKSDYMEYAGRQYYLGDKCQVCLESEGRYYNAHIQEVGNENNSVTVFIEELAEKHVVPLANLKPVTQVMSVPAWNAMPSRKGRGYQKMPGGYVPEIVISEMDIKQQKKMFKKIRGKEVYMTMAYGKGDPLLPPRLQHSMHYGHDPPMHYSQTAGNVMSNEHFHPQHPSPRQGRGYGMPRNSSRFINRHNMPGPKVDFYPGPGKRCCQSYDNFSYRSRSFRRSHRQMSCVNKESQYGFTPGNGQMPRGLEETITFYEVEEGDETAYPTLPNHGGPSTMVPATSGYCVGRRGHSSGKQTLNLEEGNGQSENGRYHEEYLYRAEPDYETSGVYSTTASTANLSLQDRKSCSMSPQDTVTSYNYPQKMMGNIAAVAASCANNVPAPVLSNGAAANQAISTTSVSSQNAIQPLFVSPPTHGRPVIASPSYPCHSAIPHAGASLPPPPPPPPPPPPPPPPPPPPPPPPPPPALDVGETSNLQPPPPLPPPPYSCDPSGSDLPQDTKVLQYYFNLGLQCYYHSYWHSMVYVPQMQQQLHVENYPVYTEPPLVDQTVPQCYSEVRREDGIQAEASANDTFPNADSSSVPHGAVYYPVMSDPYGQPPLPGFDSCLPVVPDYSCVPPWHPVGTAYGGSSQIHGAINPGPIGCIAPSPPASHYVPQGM
Procedure, shortened: (§1)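 Lysate from HEK293T cells, 495 µg per sample in Tris/CHAPS/IGEPAL buffer with protease inhibitors, was treated for 3 h in triplicate with fragment at 200 µM or vehicle. Biotin-Ahx-Ub-VS was next added at 0.5 µM final for 1 h. The labelled DUBs were enriched with NeutrAvidin, digested with LysC and trypsin, and run by diaPASEF LC-MS/MS, with values given as average log2 fragment/vehicle ratios by unpaired t-test on global-median-normalised Spectronaut quantities of proteins with ≥2 unique peptides.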

ATXN3 = ATXN3 (UniProt P54252)
Procedure, shortened: as §1

BAP1 = biological target: T2, BAP1 (UniProt Q92560)
T2 sequence (whole entry): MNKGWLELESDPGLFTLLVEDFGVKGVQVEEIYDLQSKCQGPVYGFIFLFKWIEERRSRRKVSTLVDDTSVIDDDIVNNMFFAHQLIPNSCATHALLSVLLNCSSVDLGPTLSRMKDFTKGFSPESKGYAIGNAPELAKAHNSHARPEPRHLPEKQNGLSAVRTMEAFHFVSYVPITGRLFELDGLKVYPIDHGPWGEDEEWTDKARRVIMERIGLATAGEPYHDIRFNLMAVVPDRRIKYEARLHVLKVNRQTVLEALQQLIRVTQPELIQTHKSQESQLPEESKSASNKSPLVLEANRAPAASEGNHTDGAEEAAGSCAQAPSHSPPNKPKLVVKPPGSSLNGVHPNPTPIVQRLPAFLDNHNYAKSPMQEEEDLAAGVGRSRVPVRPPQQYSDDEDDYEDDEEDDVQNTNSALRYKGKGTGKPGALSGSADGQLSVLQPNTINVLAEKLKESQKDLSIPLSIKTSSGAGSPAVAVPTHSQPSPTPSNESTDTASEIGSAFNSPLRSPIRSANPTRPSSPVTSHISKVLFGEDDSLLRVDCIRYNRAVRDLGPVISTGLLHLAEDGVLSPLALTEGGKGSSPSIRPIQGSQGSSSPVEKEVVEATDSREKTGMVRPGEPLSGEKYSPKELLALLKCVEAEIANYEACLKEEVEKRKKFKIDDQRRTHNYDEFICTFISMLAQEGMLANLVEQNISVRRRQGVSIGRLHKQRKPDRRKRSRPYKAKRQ
Procedure, shortened: as §1

EIF3F = EIF3F (UniProt O00303)
Procedure, shortened: as §1

EIF3H = EIF3H (UniProt O15372)
Procedure, shortened: as §1

FAM105A = biological target: T3, FAM105A (UniProt Q9NUU6)
T3 sequence (whole entry): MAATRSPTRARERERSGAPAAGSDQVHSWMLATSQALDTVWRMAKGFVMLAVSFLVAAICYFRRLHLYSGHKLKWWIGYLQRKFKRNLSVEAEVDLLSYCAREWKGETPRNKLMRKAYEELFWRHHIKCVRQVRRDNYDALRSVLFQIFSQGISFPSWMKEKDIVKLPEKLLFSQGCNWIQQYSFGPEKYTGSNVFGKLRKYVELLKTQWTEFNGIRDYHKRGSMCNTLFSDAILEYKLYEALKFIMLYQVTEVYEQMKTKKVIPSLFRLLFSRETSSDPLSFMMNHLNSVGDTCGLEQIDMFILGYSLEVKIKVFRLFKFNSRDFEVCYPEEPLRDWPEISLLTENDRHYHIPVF
Procedure, shortened: as §1

OTUB1 = OTUB1 (UniProt Q96FW1)
Procedure, shortened: as §1

OTUD4 = biological target: T4, OTUD4 (UniProt Q01804)
T4 sequence (whole entry): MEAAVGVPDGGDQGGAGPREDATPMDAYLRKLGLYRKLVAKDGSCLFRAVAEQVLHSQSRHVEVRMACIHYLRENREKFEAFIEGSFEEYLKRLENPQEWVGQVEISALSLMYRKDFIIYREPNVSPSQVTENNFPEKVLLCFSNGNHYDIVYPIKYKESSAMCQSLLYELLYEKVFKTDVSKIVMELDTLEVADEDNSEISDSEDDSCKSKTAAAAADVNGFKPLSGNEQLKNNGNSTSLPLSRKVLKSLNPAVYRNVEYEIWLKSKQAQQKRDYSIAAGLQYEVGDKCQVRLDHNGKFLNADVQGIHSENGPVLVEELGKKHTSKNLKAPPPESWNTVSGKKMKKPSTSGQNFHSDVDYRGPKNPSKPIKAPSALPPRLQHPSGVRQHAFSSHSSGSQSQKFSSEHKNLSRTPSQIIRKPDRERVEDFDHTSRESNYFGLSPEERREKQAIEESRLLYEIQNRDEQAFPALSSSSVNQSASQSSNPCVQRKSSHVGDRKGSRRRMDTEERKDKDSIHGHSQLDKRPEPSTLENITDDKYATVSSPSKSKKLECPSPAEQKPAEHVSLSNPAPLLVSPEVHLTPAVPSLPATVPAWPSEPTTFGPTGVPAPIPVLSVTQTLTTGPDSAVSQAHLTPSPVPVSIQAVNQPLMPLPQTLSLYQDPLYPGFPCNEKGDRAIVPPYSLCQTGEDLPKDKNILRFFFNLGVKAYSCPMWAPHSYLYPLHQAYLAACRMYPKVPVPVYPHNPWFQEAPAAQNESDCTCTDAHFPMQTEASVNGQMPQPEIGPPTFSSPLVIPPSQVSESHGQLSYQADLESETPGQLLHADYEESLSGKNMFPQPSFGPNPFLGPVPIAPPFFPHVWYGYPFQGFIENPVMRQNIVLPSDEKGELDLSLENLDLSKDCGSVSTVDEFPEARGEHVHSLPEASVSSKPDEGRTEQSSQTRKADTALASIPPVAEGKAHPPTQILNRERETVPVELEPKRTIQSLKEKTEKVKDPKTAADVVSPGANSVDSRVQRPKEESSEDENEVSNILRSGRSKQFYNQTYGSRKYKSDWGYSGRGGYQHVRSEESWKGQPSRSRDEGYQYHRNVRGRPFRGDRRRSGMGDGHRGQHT
Procedure, shortened: as §1

OTUD5 = biological target: T5, OTUD5 (UniProt Q96G74)
T5 sequence (whole entry): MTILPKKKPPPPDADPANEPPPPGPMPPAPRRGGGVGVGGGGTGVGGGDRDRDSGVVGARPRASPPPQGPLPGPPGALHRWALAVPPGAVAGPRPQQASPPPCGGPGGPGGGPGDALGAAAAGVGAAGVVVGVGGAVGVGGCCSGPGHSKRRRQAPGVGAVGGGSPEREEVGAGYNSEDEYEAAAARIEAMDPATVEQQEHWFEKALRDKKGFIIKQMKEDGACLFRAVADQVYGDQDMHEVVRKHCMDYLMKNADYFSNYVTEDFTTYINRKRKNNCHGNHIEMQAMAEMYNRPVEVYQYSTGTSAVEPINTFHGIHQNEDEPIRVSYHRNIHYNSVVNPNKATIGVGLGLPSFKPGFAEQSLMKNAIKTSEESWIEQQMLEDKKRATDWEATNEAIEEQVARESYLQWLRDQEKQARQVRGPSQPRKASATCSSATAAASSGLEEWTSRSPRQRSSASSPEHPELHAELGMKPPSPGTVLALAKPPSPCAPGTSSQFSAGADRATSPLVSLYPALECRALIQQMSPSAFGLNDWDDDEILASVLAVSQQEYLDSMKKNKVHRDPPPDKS
Procedure, shortened: as §1

Measured: log2 ratio of Biotin-Ahx-Ub-VS probe labelling

Sequence of OTUB1 (Q96FW1 whole entry): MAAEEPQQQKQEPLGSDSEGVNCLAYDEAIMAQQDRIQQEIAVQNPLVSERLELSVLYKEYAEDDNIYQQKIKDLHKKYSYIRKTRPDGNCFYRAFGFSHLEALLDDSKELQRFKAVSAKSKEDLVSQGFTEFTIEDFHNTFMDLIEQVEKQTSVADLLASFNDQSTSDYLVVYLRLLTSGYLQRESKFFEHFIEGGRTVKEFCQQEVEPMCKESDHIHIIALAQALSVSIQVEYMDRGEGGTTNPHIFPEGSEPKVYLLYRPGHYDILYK
Sequence of EIF3F (O00303 whole entry): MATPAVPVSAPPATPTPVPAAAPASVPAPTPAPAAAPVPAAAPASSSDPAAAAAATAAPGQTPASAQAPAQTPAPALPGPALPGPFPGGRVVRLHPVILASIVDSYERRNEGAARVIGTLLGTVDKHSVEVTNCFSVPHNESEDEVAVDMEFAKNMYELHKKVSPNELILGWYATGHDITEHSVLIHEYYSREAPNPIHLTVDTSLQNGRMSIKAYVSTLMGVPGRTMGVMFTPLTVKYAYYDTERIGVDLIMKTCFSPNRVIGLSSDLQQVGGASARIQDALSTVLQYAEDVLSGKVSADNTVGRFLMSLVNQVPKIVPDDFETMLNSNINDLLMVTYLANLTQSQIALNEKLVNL
Sequence of ATXN3 (P54252 whole entry): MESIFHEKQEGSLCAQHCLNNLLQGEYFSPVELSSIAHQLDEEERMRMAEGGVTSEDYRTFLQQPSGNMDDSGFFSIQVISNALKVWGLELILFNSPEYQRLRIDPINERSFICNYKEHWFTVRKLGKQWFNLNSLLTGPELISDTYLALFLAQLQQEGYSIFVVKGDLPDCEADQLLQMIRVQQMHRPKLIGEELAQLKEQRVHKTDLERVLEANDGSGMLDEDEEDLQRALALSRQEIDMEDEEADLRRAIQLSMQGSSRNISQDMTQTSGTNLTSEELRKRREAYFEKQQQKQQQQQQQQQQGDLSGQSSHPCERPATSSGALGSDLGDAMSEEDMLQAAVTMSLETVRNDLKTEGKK
Sequence of EIF3H (O15372 whole entry): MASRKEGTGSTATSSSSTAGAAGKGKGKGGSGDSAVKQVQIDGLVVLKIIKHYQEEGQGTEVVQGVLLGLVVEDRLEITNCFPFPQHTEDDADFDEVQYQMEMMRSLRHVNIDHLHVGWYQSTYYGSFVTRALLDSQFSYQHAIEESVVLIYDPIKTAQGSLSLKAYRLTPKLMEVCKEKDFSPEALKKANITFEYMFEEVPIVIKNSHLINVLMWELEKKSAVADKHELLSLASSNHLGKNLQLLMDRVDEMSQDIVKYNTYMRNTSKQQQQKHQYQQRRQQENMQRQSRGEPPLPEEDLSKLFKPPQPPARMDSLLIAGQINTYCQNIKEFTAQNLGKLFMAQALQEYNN

CS(=O)(=O)N1CCCN(C(=O)CCl)CC1
inactive: ALG13 -0.306 | ATXN3 -0.428 | BAP1 -0.451 | EIF3F -0.0174 | EIF3H 0.332 | FAM105A -0.12 | OTUB1 -0.478 | OTUD4 -0.3 | OTUD5 -0.335

O=C(CCl)N1c2ccccc2NC(=O)C12CCCC2
inactive: ALG13 -0.0909 | ATXN3 -0.311 | BAP1 -0.609 | EIF3F -0.0311 | EIF3H 0.277 | FAM105A 0.141 | OTUB1 -0.478 | OTUD4 -0.196 | OTUD5 -0.711

Cc1ccc(N(CCC#N)C(=O)CCl)cc1C
active: OTUD4 -1.93
inactive: ALG13 -0.389 | ATXN3 -0.353 | BAP1 -0.735 | EIF3F -0.396 | EIF3H 0.219 | FAM105A -0.314 | OTUB1 -0.139 | OTUD5 -0.661

Cc1cccnc1NC(=O)C1CCN(C(=O)CCl)CC1.Cl
inactive: ALG13 0.0719 | ATXN3 -0.281 | BAP1 -0.703 | EIF3F -0.244 | EIF3H 0.146 | FAM105A -0.0889 | OTUB1 -0.251 | OTUD4 -0.365 | OTUD5 -0.447

O=C(CCl)Nc1ccc(N2CCCC2=O)cc1
inactive: ALG13 0.0794 | ATXN3 0.0787 | EIF3F -0.125 | EIF3H 0.315 | FAM105A 0.0919 | OTUB1 -0.351 | OTUD4 0.0281 | OTUD5 -0.504
active: BAP1 -3.73

C[C@H]1CN(C(=O)CCl)CCN1C(=O)c1cnn(C)c1.Cl
inactive: ALG13 0.134 | ATXN3 -0.631 | BAP1 -0.356 | EIF3F 0.132 | EIF3H 0.0411 | FAM105A 0.375 | OTUB1 -0.204 | OTUD4 -0.236 | OTUD5 -0.326

CN(CCc1ncc(Br)cn1)C(=O)CCl.Cl
inactive: ALG13 -0.0179 | ATXN3 -0.617 | BAP1 -0.611 | EIF3F -0.295 | EIF3H 0.145 | FAM105A 0.245 | OTUB1 0.000215 | OTUD4 -0.616 | OTUD5 -0.588

Cl.O=C(CCl)NCCN1CCc2ccccc21
active: BAP1 -1.61
inactive: ALG13 -0.000809 | ATXN3 -0.887 | EIF3F -0.106 | EIF3H 0.469 | FAM105A 0.43 | OTUB1 0.169 | OTUD4 -0.775 | OTUD5 -0.79
